{
  "source": "PubChem BioAssay AID1851",
  "about": "(National Center for Advancing Translational Sciences (NCATS), 2009)",
  "note": "The whole screen tested about 16,000 compounds, of which about 2,600 (16%) were called active. Not shown: some 20% with an inconclusive outcome. Only a sample is shown. A number with no mark means an inactive call. Calls come from the whole dose curve; as a rule, active = well fitted curve in the direction sought with a large enough effect; inconclusive = small, poorly fitted or top-dose-only effect, or effect the other way; inactive = no such curve, though single readings can be large or run the other way. % is set by controls: 0 for no effect and ±100 for the full control effect.",
  "data": [
    {"biological_target": "Cytochrome P450 2D6 (Homo sapiens) (UniProt P10635)", "sequence (P10635 whole entry, looked up)": "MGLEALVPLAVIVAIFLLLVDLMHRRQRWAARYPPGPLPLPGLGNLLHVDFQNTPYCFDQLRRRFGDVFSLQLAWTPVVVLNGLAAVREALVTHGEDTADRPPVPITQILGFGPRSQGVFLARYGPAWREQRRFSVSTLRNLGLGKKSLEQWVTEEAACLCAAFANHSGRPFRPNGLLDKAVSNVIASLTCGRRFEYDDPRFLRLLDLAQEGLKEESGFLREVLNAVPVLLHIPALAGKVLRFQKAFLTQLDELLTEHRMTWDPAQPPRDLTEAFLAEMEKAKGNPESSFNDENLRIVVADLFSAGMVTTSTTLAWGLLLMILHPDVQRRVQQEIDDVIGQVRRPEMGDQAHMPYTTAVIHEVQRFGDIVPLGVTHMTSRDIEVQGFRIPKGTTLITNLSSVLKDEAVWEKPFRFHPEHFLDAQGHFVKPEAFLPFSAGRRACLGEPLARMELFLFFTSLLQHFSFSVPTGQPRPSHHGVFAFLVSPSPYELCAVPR", "assay": "Cytochrome panel assay with activity outcomes", "details": "recombinant CYP, pro-luciferin dealkylation, luminescence, p450-cyp2d6; series mostly up to 57.1 µM; activity, negative = inhibition: at the top concentration", "values": [
      {"smiles": "Cc1ccc(NC(=O)CN(C)C(=O)CSc2n[nH]c(N)n2)cc1", "activity, negative = inhibition": "-2.04%"},
      {"smiles": "N[C@@](CC(=O)O)(Cc1ccccc1)C(=O)O", "activity, negative = inhibition": "7.77% [at 11.4 µM]"},
      {"smiles": "CCN(c1ccc(NC(=O)COC(=O)c2ccc3ccccc3n2)cc1)C(C)C", "activity, negative = inhibition": "-23.3%"},
      {"smiles": "COc1cc(NC(=O)c2c(F)cccc2F)nc(OC)n1", "activity, negative = inhibition": "1.76%"},
      {"smiles": "CC(C)c1ccc(CN(C(=O)C2COc3ccccc3O2)C2CCS(=O)(=O)C2)cc1", "note": "(configuration not stated)", "AC50": "14100 nM (active)"},
      {"smiles": "CCOC(=O)n1c(=O)n(Cc2c(Cl)cccc2Cl)c2ccccc21", "activity, negative = inhibition": "-12.5%"},
      {"smiles": "CN(C/C=C\\c1ccccc1)Cc1cccc2ccccc12", "AC50": "251 nM (active)"},
      {"smiles": "Cc1cnc(CNc2ccnc(-c3c(C)noc3C)n2)cn1", "activity, negative = inhibition": "-9.71%"},
      {"smiles": "CC(C)NCCOCCSc1ccc(Cl)cc1", "AC50": "3550 nM (active)"},
      {"smiles": "CCOC(=O)N1CCN(S(=O)(=O)c2ccc(C(=O)Nc3ccc(F)cc3F)cc2)CC1", "activity, negative = inhibition": "-9.02%"},
      {"smiles": "COc1ccc(CNC(=O)C(c2ccc(C)cc2)N(Cc2cccs2)C(=O)c2ccc3c(c2)OCCO3)cc1", "note": "(configuration not stated)", "activity, negative = inhibition": "-10.3%"},
      {"smiles": "O=C1[C@H]2[C@H]3[C@H](O)[C@H](O)C/C(=N/OC[C@@H](O)COCc4ccco4)[C@H]3CC[C@@H]2C(=O)N1C[C@@H]1CCCO1", "activity, negative = inhibition": "14.8% [at 11.4 µM]"},
      {"smiles": "Cc1cccc([C@@H]2CN(C)CCc3c2cc(O)c(O)c3Cl)c1", "activity, negative = inhibition": "-0.0741%"},
      {"smiles": "Cc1cc2c(nc1C)CCCN2C[C@@H](O)CN1CCN(C)CC1", "activity, negative = inhibition": "-5.57% [at 11.4 µM]"},
      {"smiles": "COC(=O)C1=C(C)NC(C)=C([N+](=O)[O-])[C@@H]1c1ccccc1C(F)(F)F", "AC50": "6310 nM (active)"},
      {"smiles": "CC(NC(=O)CCSc1nc(-c2ccc3c(c2)OCO3)cc(C(F)(F)F)n1)c1ccccc1", "note": "(configuration not stated)", "AC50": "1000 nM (active)"},
      {"smiles": "CCOC(=O)N/N=C1/C[C@@H](O)[C@@H](O)[C@@H]2[C@@H]3C(=O)N(CC)C(=O)[C@H]3CC[C@H]12", "activity, negative = inhibition": "-3.76% [at 11.4 µM]"},
      {"smiles": "CCCCNCCOCCSc1ccc(Cl)cc1", "AC50": "1580 nM (active)"},
      {"smiles": "Cc1ccc(C)c(S(=O)(=O)NCc2ccc(C(=O)N3CCC(Cc4ccccc4)CC3)cc2)c1", "activity, negative = inhibition": "-14.3%"},
      {"smiles": "CN(Cc1cccc2ccccc12)Cc1cccc2ccccc12", "AC50": "398 nM (active)"},
      {"smiles": "COC(=O)[C@@]1(Cc2ccc(F)cc2)[C@H]2c3cc(C(=O)N4CCCC4)n(Cc4cccc5ccccc45)c3C[C@H]2CN1C(=O)c1ccccc1", "activity, negative = inhibition": "-0.395%"},
      {"smiles": "COC(=O)C/C=C\\[C@@H](C)[C@@H](/C=N\\OC[C@@H]1O[C@H](c2ccccc2)C=C[C@@H]1Oc1ccc(OC)cc1)NS(=O)(=O)c1ccc(C)cc1", "activity, negative = inhibition": "-14% [at 11.4 µM]"},
      {"smiles": "COCCn1c(=O)c(-c2cccs2)nc2cnc(Oc3ccccc3)nc21", "activity, negative = inhibition": "-9.87%"},
      {"smiles": "COc1cccc([C@H](O)Cn2cc(-c3ccc(CON=C(C)C)cc3)nn2)c1", "activity, negative = inhibition": "4% [at 11.4 µM]"},
      {"smiles": "CCOC(=O)Cc1csc(NS(=O)(=O)c2ccccc2)n1", "activity, negative = inhibition": "-1.58%"},
      {"smiles": "COc1ccc(NC(=O)c2cc3n(n2)C(C(F)(F)F)CC(c2ccc4c(c2)OCO4)N3)cc1OC", "note": "(configuration not stated)", "activity, negative = inhibition": "1.1%"},
      {"smiles": "OC[C@@H]1O[C@H](O)[C@@H](Cl)[C@H](O)[C@@H]1O", "activity, negative = inhibition": "5.2%"}
    ]}
  ]
}
